We go through 35 compounds from the supplement of paper PMC4371806.

Molecules are shown by their SMILES. Whole data set: some 2,300 compounds, median “plate-normalized OD600 growth (mean of duplicates)” near 0.29, cut for the lowest 2% near 0.22. The entries come from a sample that favours the lowest values as a whole.

This test concerns Escherichia coli BW25113. Nature of the test: plate-normalized OD600 growth (mean of duplicates) (OD600 (normalized)); higher = more growth (less inhibition). To be noted: 10 µM. The method, then:
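E. coli BW25113 in LB (100 µl, 96-well, no shaking) was exposed to 10 µM of each compound from a ~30,000-member library and grown at 37°C for 24 h or 15°C for 48 h, in duplicate. Growth was read as OD600 and the duplicate ODs were normalized across screening plates to correct plate-to-plate variation. Hits were >3σ below the mean OD600 at 15°C and <2σ below the mean at 37°C.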

As to `O=C(Nc1ccc(S(=O)(=O)Nc2cccc(Cl)c2Cl)cc1)C1COc2ccccc2O1` (stereo not given), the “plate-normalized OD600 growth” value came out at 0.262 (temperature: 15°C, 48 h) and 0.62 (temperature: 37°C, 24 h).
Take `Cc1cc(NC(=NS(=O)(=O)c2ccc(Br)cc2)c2ccccc2)c(Cl)c(C)c1O`: the “plate-normalized OD600 growth” value by setting is: (temperature: 15°C, 48 h) 0.214; (temperature: 37°C, 24 h) 0.634.
As to `Cc1cccc(NC(=O)COc2ccccc2C(=O)NCCNc2ccc([N+](=O)[O-])cc2)c1`, the “plate-normalized OD600 growth” value came out at 0.209 (temperature: 15°C, 48 h) and 0.656 (temperature: 37°C, 24 h).
The like results for `O=[N+]([O-])c1ccc(-c2ncn[nH]2)cc1` were, in that order, 0.209 and 0.607.
With `O=C(NC1Cc2ccccc2C1)c1cncc(Br)c1`, the “plate-normalized OD600 growth” value runs as follows: (temperature: 15°C, 48 h) 0.281; (temperature: 37°C, 24 h) 0.658.
The like results for `Cc1cc(N2CCCC2)ccc1/C=N/n1cnnc1` were, in that order, 0.259 and 0.687.
The like results for `O=c1nc(-c2ccccc2)nc(-c2ccccc2)[nH]1` were, in that order, 0.26 and 0.617.
In the same order, the values of `O=C(CNC(=O)C(c1ccccc1)c1ccccc1)N/N=C/c1ccc(-c2ccc(Cl)c(Cl)c2)o1` are 0.238 and 0.611.
On to `C=CCn1c(CSc2ccccc2[N+](=O)[O-])n[nH]c1=S`, for which the “plate-normalized OD600 growth” value (temperature: 15°C, 48 h) worked out at 0.26 and the “plate-normalized OD600 growth” value (temperature: 37°C, 24 h) came out at 0.606.
The like results for `Clc1cccc(Cl)c1/C=N/Nc1nncc(-c2ccccc2)n1` were, in that order, 0.186 and 0.641.
In the same order, the values of `Cc1ccc(C(=O)c2sc3nc(-c4cccs4)cc(C(F)(F)F)c3c2N)cc1` are 0.239 and 0.623.
Regarding `Cc1nn(CC(=O)NNC(=O)COc2ccc(Cl)cc2Cl)c(C)c1Br`, the “plate-normalized OD600 growth” value runs as follows: (temperature: 15°C, 48 h) 0.235; (temperature: 37°C, 24 h) 0.607.
In the case of `CCN=C(NCC)SC1CC(=O)N(c2ccc(C(=O)O)cc2)C1=O` (stereo not given), the “plate-normalized OD600 growth” value (temperature: 15°C, 48 h) was found to be 0.246 and the “plate-normalized OD600 growth” value (temperature: 37°C, 24 h) turned out to be 0.617.
The like results for `CCCCCCCCNC(=O)C(=O)Nc1cccc(F)c1` were, in that order, 0.244 and 0.564.
In the same order, the values of `CC(C)c1ncc(C(O)c2cccc3ccccc23)n1C` (stereo not given) are 0.249 and 0.63.
The like results for `CCc1ccc(NC(=O)CSc2nnc3n(N)cnn23)cc1` were, in that order, 0.238 and 0.609.
As for `NS(=O)(=O)c1ccc(-n2ncc3ccccc3c2=O)cc1`, the “plate-normalized OD600 growth” value runs as follows: (temperature: 15°C, 48 h) 0.214; (temperature: 37°C, 24 h) 0.646.
The like results for `COc1ccc(C(=O)N2CCN(c3c(C)cccc3C)CC2)cc1OC` were, in that order, 0.257 and 0.622.
Take `CC(C(=O)O)C(=O)c1cc(Cl)c(Cl)cc1Cl` (stereo not given): the “plate-normalized OD600 growth” value runs as follows: (temperature: 15°C, 48 h) 0.215; (temperature: 37°C, 24 h) 0.63.
The like results for `Nc1c(C(=O)c2ccc(Br)cc2)sc2nc(-c3ccccc3)cc(-c3ccccc3)c12` were, in that order, 0.256 and 0.621.
In the same order, the values of `Cc1cccc(C2(c3cccc(C)c3)CC2C(=O)Nc2ccc(C#N)cc2)c1` (stereo not given) are 0.232 and 0.597.
In the same order, the values of `CCOC(=O)c1ccc(-c2ccc(/C=C(\C#N)C(=O)NC3CCCCC3)o2)cc1` are 0.241 and 0.604.
Consider `CC(C)(C)OC(=O)NC1CCN(C(=O)c2ccc(Cl)cc2Cl)CC1`, for which the “plate-normalized OD600 growth” value came to 0.244 (temperature: 15°C, 48 h) and 0.629 (temperature: 37°C, 24 h).
Turning to `Cc1c(NC(=O)c2ccc(N)cc2)c(=O)n(-c2ccccc2)n1C`, the “plate-normalized OD600 growth” value came to 0.248 (temperature: 15°C, 48 h) and 0.629 (temperature: 37°C, 24 h).
Take `Cc1ccccc1COC(=O)c1ccc(-c2nnn(Cc3ccccc3C)n2)cc1`: the “plate-normalized OD600 growth” value (temperature: 15°C, 48 h) turned out to be 0.244 and the “plate-normalized OD600 growth” value (temperature: 37°C, 24 h) came to 0.611.
With `CC(=O)C1=C(Nc2ccc(C)cc2)CC(C)(O)C(C(C)=O)C1c1ccc(F)cc1` (stereo not given), the “plate-normalized OD600 growth” value is 0.208 (temperature: 15°C, 48 h) and 0.598 (temperature: 37°C, 24 h).
In the same order, the values of `CCOC(=O)c1cnn(-c2ccc(NS(=O)(=O)c3ccc(Cl)cc3)cc2)c1C(F)(F)F` are 0.233 and 0.609.
Consider `C/C(=C\C(=O)Nc1ccc(F)cc1)Nc1ccc(F)cc1`, for which the “plate-normalized OD600 growth” value is, setting by setting: (temperature: 15°C, 48 h) 0.253; (temperature: 37°C, 24 h) 0.613.
Regarding `CC1=C(C#N)C(c2c(C)[nH]n(-c3ccccc3)c2=O)(C(F)(F)F)C(=O)N1` (stereo not given), the “plate-normalized OD600 growth” value (temperature: 15°C, 48 h) turned out to be 0.26 and the “plate-normalized OD600 growth” value (temperature: 37°C, 24 h) was determined as 0.62.
Turning to `Cc1nnsc1C(=O)Nc1ccc(CN2CCS(=O)(=O)CC2)cc1`, the “plate-normalized OD600 growth” value reads like this: (temperature: 15°C, 48 h) 0.244; (temperature: 37°C, 24 h) 0.614.
With `Cc1nc(-c2ccccn2)nc(NCCNc2cccc(C(F)(F)F)n2)c1Cl`, the “plate-normalized OD600 growth” value runs as follows: (temperature: 15°C, 48 h) 0.257; (temperature: 37°C, 24 h) 0.626.
The like results for `N/C(=N\OC(=O)c1ccno1)c1ccc(C(F)(F)F)cc1` were, in that order, 0.253 and 0.612.
As to `CC1CCN(CCC(=O)Nc2ccc(Cl)cc2)CC1`, the “plate-normalized OD600 growth” value is 0.261 (temperature: 15°C, 48 h) and 0.643 (temperature: 37°C, 24 h).
Regarding `COc1ccc(C(=O)NCC(=O)N/N=C(\C)c2cccc(N)c2)cc1OC`, the “plate-normalized OD600 growth” value runs as follows: (temperature: 15°C, 48 h) 0.249; (temperature: 37°C, 24 h) 0.633.
As for `O=C(NCCSCc1ccco1)c1ccc(Cl)cc1`, the “plate-normalized OD600 growth” value (temperature: 15°C, 48 h) amounted to 0.25 and the “plate-normalized OD600 growth” value (temperature: 37°C, 24 h) was determined as 0.605.
